Assay [1] has as its system Human papillomavirus type 1a protein E7 (residues 44-93). Description: small molecules binding HPV E7 44-93 – biochemical, small-molecule microarray, residues 44-93, 635 nm fluorescence, primary screen (AID 1108).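 Note: E7 fragment applied at 1 µg/mL in TBST for 1 h at 4 C; score combines spot fluorescence with its signal to noise ratio.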 To be noted: fluorescence 635 nm, higher = more signal.
The nature of assay [2]: hepatitis C replication reporter changes, two-sided – Huh7 cells, luciferase reporter, HCV replication inhibitor project, primary screen (AID 1109).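 Note: huh7 hepatoma cells harbouring a luciferase neomycin HCV replicon reporter; luciferase luminescence as measure of HCV replicon replication; test concentration not given here.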 Particulars: Huh7 HCV replicon luciferase reporter, 48 h; higher = more signal. A general note: In a reporter assay the amount or activity of a reporter protein is the signal.
In assay [3] the target is Left-right determination factor 2 (Homo sapiens) (UniProt O00292). In words: small molecules binding LEFTY2 protein – biochemical, small-molecule microarray, 635 nm fluorescence scan, primary screen (AID 1110). To be noted: higher = more signal.
For assay [4], the target named is Calmodulin-1 (Homo sapiens) (UniProt P0DP23). In words: small molecules binding calmodulin-1 with EGTA – biochemical, small-molecule microarray, Cy5-labelled CALM1, profiling panel (AID 1111).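 Note: labelled calmodulin applied in Tris saline Tween buffer holding calcium plus EGTA and DTT.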 To be noted: Cy5-CALM1 binding fluorescence, higher = more signal.
The target is the same in assay [5]. In words: small molecules binding Ca-loaded calmodulin-1 – biochemical, small-molecule microarray, Cy5-labelled CALM1, plus calcium, artefact control for SMM control-protein annotation, profiling panel (AID 1112).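 Note: score merges spot fluorescence with signal to noise from triplicate slides.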 To be noted: Cy5-CALM1 binding fluorescence, higher = more signal.
A short description of assay [6]: probe aWnt5a binding to arrayed compounds – biochemical, biotinylated probe, 635/667 nm fluorescence, primary screen (AID 1113).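 Note: score merges 667 nm fluorescence intensity with signal-to-noise per printed feature.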 Particulars: small-molecule microarray, higher = more signal.
A short description of assay [7]: probe aShh binding to arrayed compounds – biochemical, biotinylated probe, 635/667 nm fluorescence, primary screen (AID 1114).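 Note: probe is biotin-labelled aShh protein from a stem cell growth factor screen; measures binding of labelled protein to compounds printed on the slide; score merges feature fluorescence at 667 nm with signal-to-noise.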 To be noted: small-molecule microarray, higher = more signal.
A short description of assay [8]: probe aNog binding to arrayed compounds – biochemical, biotinylated probe, 635/667 nm fluorescence, primary screen (AID 1115).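 Note: probe is biotinylated aNog protein used at 0.15 µg/mL for 1 h at 4 C; z-score combines 667 nm fluorescence of each spot with its signal to noise.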 Particulars: small-molecule microarray, higher = more signal.
The target in assay [9] is Torsin-1A-interacting protein 1 (Homo sapiens) (UniProt Q5JTV8). Description: compound microarray binding of lysate hLAP1 – cell lysate, small-molecule microarray, COS7 lysate, 635/667 nm fluorescence, primary screen (AID 1116). To be noted: 635 nm fluorescence, higher = more signal.
The target in assay [10] is Alpha-bungarotoxin (Bungarus multicinctus) (UniProt P60615). Description: compounds binding labelled alpha-BTX control protein – biochemical, small-molecule microarray, Alexa647 label, 635/667 nm fluorescence, artefact control for SMM control protein annotation, profiling panel (AID 1117). Particulars: alpha-BTX-A647 binding fluorescence, higher = more signal.
The target in another assay is Albumin (Bos taurus) (UniProt P02769). In words: compounds binding labelled BSA control protein – biochemical, small-molecule microarray, Alexa647 label, 635/667 nm fluorescence, artefact control for SMM control protein annotation, profiling panel (AID 1118).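 Note: score merges 667 nm emission intensity and signal-to-noise per printed compound spot.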 Particulars: BSA-A647 binding, fluorescence 635 nm, higher = more signal.
Assay [11] is described as follows: probe aXIP binding to arrayed compounds – biochemical, NeuroSMM set, 635/667 nm fluorescence, primary screen (AID 1119).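 Note: probe is the protein aXip251-270 applied at 1 µg/mL to compound-printed slides; binding of probe to printed compounds measured as 667 nm fluorescence plus signal to noise.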 Particulars: small-molecule microarray, higher = more signal, called active from +8 up or from −8 down.
Assay [12] can be described thus: probe aNOTCH3 binding on compound microarray – biochemical, small-molecule microarray, 635/667 nm fluorescence, primary screen (AID 1120).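 Note: probe is a biotin-tagged antibody raised against NOTCH3 rather than NOTCH3 protein; score merges spot fluorescence near 667 nm with spot signal to noise.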 Particulars: higher = more signal.
The nature of assay [13]: probe aNOTCH2 binding on compound microarray – biochemical, small-molecule microarray, 635/667 nm fluorescence, primary screen (AID 1121).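 Note: score merges feature fluorescence read at 667 nm with its signal to noise.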 To be noted: higher = more signal.
Assay [14] has as its target Carbonic anhydrase 2 (Homo sapiens) (UniProt P00918). In words: compounds binding carbonic anhydrase 2 – biochemical, small-molecule microarray, Alexa647-labelled CAII, profiling panel (AID 1122). Particulars: CAII-A647 binding fluorescence, higher = more signal.
Assay [15] is described as follows: COS7 lysate on small-molecule microarray, probe aHis, 635 nm (AID 1123).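 Note: z-score combines 667nm fluorescence intensity with signal-to-noise per printed compound spot.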 Particulars: COS7 cell lysate, fluorescence, higher = more signal.
Assay [16] is described as follows: probe aLAP1 signal on lysate-treated microarray – cell lysate, small-molecule microarray, COS7 lysate, primary screen (AID 1124).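 Note: lysate comes from COS7 cells expressing LAP1 and is applied at 0.3 µg/mL; score merges spot fluorescence near 667 nm with signal-to-noise over triplicate slides.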 To be noted: probe aLAP1, fluorescence, higher = more signal.
A further assay deals with Sam68 (KHDRBS1). In words: compounds binding KHDRBS1 protein – biochemical, small-molecule microarray, 635 nm fluorescence, primary screen (AID 1125).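 Note: score merges 667 nm channel intensity with signal to noise over triplicate slides.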 To be noted: higher = more signal.
Assay [17] relates to Chordin-like protein 2 (CHRDL2). In words: compounds binding chordin-like 2 – biochemical, small-molecule microarray, 635 nm fluorescence, primary screen (AID 1126).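 Note: printed compound slides probed with Chrdl2 protein at 4 µg/mL for 1 h at 4 C; score merges 667 nm emission intensity with signal to noise over three replicate slides.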 To be noted: fluorescence 635 nm, higher = more signal.
For assay [18], the target named is Concanavalin-A (Canavalia ensiformis) (UniProt P02866). In words: compounds binding concanavalin A lectin – biochemical, small-molecule microarray, Alexa647 label, 635 nm, artefact control for SMM control protein annotation, primary screen (AID 1127).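 Note: z combines 667 nm emission intensity with signal-to-noise across three replicate slides.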 To be noted: ConA-A647 binding fluorescence, higher = more signal.

SMILES strings stand for the structures. Activity calls are given as the source filed them.

Left-right determination factor 2 (Homo sapiens), sequence (O00292 whole entry, looked up): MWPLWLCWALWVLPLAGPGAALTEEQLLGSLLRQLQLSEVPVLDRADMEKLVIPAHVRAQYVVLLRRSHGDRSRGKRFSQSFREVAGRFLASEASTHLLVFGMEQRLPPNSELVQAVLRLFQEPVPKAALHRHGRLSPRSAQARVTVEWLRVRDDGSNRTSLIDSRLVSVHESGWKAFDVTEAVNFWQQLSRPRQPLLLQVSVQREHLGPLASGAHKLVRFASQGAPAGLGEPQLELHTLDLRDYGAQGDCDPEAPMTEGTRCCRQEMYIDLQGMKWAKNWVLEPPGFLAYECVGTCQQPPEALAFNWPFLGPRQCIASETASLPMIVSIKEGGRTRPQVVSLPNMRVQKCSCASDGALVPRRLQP
Albumin (Bos taurus), sequence (P02769 whole entry, looked up): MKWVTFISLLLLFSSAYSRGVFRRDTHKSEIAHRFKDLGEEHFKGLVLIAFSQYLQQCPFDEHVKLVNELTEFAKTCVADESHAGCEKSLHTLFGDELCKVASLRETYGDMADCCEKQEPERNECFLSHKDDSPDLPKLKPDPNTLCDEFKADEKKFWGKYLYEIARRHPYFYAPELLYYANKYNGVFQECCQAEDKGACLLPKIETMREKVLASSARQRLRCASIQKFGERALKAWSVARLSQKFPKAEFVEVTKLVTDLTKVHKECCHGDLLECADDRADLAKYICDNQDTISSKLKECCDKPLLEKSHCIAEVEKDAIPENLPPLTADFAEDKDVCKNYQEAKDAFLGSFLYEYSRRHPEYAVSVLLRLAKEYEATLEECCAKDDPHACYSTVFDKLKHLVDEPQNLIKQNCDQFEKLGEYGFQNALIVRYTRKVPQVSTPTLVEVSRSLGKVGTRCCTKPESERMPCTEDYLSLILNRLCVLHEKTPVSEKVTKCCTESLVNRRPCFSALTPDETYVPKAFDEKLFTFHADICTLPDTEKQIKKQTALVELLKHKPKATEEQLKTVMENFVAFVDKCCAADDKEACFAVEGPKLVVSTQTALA
Concanavalin-A (Canavalia ensiformis), sequence (P02866 whole entry, looked up): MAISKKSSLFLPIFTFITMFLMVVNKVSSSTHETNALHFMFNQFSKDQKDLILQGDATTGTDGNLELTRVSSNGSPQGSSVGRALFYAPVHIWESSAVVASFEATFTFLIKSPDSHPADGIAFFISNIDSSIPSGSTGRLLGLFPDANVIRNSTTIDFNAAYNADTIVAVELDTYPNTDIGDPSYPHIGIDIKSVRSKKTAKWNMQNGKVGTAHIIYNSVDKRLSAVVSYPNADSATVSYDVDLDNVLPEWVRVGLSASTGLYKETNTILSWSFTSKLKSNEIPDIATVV
Alpha-bungarotoxin (Bungarus multicinctus), sequence (P60615 whole entry, looked up): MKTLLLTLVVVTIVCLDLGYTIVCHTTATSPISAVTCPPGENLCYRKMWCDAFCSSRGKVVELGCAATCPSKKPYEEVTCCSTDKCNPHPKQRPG
Torsin-1A-interacting protein 1 (Homo sapiens), sequence (Q5JTV8 whole entry, looked up): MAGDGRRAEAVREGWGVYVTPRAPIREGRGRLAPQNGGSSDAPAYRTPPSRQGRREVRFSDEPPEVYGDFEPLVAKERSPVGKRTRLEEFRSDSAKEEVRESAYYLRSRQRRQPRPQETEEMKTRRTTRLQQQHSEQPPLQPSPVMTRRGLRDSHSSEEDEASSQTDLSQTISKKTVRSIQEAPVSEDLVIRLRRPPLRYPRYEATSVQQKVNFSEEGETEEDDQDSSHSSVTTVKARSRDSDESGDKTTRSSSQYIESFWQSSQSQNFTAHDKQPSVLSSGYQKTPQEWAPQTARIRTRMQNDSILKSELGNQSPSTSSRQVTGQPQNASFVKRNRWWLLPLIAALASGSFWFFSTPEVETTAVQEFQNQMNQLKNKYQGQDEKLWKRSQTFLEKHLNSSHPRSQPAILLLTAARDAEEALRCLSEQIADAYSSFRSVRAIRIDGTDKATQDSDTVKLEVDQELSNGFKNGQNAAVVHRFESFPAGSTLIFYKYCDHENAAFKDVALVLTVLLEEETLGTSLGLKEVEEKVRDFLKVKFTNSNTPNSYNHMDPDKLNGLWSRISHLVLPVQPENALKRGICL

Turning to `O=C1OCCC=C[C@H]2OC34C=CCN(CCN5CCOCC5)C(=O)[C@H]3N(CCCO)C(=O)[C@@H]4C12` (stereo not given in full), the composite z-score in [1] was -0.211; in [3], -0.861; in assay [4] it was -0.572; in assay [5] it was -1.17; in assay [6] it was -0.228; in assay [7] it was -0.144. Moreover, the composite z-score in assay [8] is -0.318; in [9], -0.79; in [10] it was -0.386; with Albumin (Bos taurus) it was -0.444; in assay [12], -0.155; in [13], -0.171. Besides, the composite z-score in [14] was 0.0003; in assay [15], 1.2; in [16] it was -0.0411; in the assay with Sam68 (KHDRBS1), -0.119; in assay [17], -0.794; in [18], -0.112. Moreover, the z-score in assay [2] was -1.03. Further, the composite Z-score in assay [11] was 1.11 (inactive).

In the case of `NC(=O)[C@@]1(CCS(=O)(=O)c2ccccc2)COC(c2ccc(OCCCO)cc2)=N1`, the composite z-score is -0.244 in [1]; -0.323 in assay [3]; 1.12 in assay [4]; 0.549 in [5]; -0.0495 in [6]; 0.138 in [7]. Also, the composite z-score is -0.359 in assay [8]; 0.512 in assay [9]; 0.768 in assay [10]; 0.336 with Albumin (Bos taurus); 0.119 in assay [12]; 0.327 in assay [13]. Further, the composite z-score is 0.445 in assay [14]; 0.043 in assay [15]; -0.84 in assay [16]; -0.0922 with Sam68 (KHDRBS1); -0.536 in [17]; 0.411 in assay [18]. The z-score in assay [2] was -0.806. The composite Z-score in assay [11] is -0.823 (inactive).

Take `CCCC[C@@H]1C[C@H]1[C@@H](NC(=O)Cc1ccccc1)c1ccc(Cl)cc1`: the composite z-score in assay [1] is 1.37; in assay [3] it was -0.496; in assay [4] it was 2.44; in assay [5], 1.53; in assay [6], 0.225; in [7], 1.47. The composite z-score in assay [8] was 0.905; in assay [9], 1.12; in [10], 2.14; in the assay with Albumin (Bos taurus), 1.1; in assay [12], 0.532; in [13] it was -0.129. Moreover, the composite z-score was 0.69 in [14]; 2.76 in [15]; 0.323 in [16]; 1.31 with Sam68 (KHDRBS1); -1.01 in [17]; 1.16 in [18]. Besides, the z-score in assay [2] is -1.79. For the same molecule, in assay [11], the composite Z-score is 0.491 (inactive).

As for `C=CCOC(=O)[C@H]1[C@@H]2C(=O)O[C@@H](c3ccccc3)[C@@H](c3ccccc3)N2[C@@H](c2ccc(OCCOC(=O)[C@@H]3C[C@@H]4C(=O)N[C@@H](CC(C)C)C(=O)N4[C@@H]3c3ccc(O)cc3)cc2)[C@]12C(=O)Nc1ccc(I)cc12`, the composite z-score in [1] is 1.37; in [3], 0.835; in assay [4], 1.81; in assay [5], 0.303; in assay [6], 0.0095; in [7], -0.0553. Further, the composite z-score was 0.287 in assay [8]; 1.47 in [9]; 0.912 in assay [10]; 0.822 in the assay with Albumin (Bos taurus); 0.0469 in assay [12]; -0.0486 in assay [13]. Moreover, the composite z-score in assay [14] came to 0.668; in [15], 2.52; in assay [16] it was 0.0414; in the assay on Sam68 (KHDRBS1) it was 1.3; in [17] it was 1.33; in assay [18], 1.13. For the same molecule, the z-score in assay [2] was -1.16. In assay [11], the composite Z-score is 1.65 (inactive).

Regarding `CN(C)CCCNC(=O)[C@@]1(Cc2ccccc2I)c2ccccc2C(=O)N(Cc2ccccc2)[C@H]1c1ccc(CO)cc1`, the composite z-score in assay [1] is 1.41; in [3], 0.189; in [4], -0.489; in [5], -0.636; in assay [6] it was 0.22; in assay [7], -0.32. The composite z-score was 0.84 in assay [8]; 1.21 in assay [9]; 0.542 in assay [10]; -0.6 with Albumin (Bos taurus); -0.467 in assay [12]; -0.247 in assay [13]. Moreover, the composite z-score in [14] was 0.362; in [15] it was 3.21; in assay [16], 1.41; in the assay with Sam68 (KHDRBS1), 1.3; in assay [17] it was 0.613; in assay [18], 1.09. Also, the z-score in assay [2] was -3.36. Besides, in [11], the composite Z-score was -0.307 (inactive).

For the origin of these results see PubChem BioAssay.
